Experimental data taken from the supplement of paper PMC9262897, “Low-cost anti-mycobacterial drug discovery using engineered E. coli” (Nature Communications, 2022).
Structures can show the parent of a compound that is named as a salt. ± gives the standard deviation of the averaged measurements.

System: E. coli TESEC Alr+ wild-type control
Test: growth (OD600 after 10 h); higher = more growth (less inhibition)
Details: compound 0.1 mM; raw OD600 reference: median of DMSO wells 0.49, cell-free background 0.052
Protocol: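 TESEC Mtb Alr E. coli (ΔaraC ΔtolC ΔentC Δalr ΔdadX, arabinose-inducible Mtb Alr) or the Alr+ wild-type control strain, grown in defined M9-fructose medium without D-alanine in 96-well plates with Prestwick library compounds at 0.1 mM and 1% DMSO. Low Alr induction is 0.1 µM arabinose and high induction is 10 mM arabinose.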

Row | SMILES | growth
1 | CCCCN(CCCC)CCC(O)c1cc2c(Cl)cc(Cl)cc2c2cc(C(F)(F)F)ccc12 (centres undefined) [Halofantrine hydrochloride] | 0.53 ± 0.019
2 | CO[C@@H]1[C@@H](O[C@@H]2O[C@H](C)[C@@H](O[C@H]3C[C@@](C)(O)[C@@H](OC(=O)CC(C)C)[C@H](C)O3)[C@H](N(C)C)[C@H]2O)[C@@H](CC=O)C[C@@H](C)[C@@H](O)/C=C/C=C/C[C@@H](C)OC(=O)C[C@H]1OC(C)=O [Josamycin] | 0.0528 ± 0.0019
3 | Cc1ccccc1C(OCCN(C)C)c1ccccc1 (centres undefined) [Orphenadrine hydrochloride] | 0.463 ± 0.043
4 | O=C(NCC1CCCCN1)c1cc(OCC(F)(F)F)ccc1OCC(F)(F)F (centres undefined) [Flecainide acetate] | 0.495 ± 0.081
5 | C[C@]12CC[C@@H]3c4ccc(O)cc4C[C@@H](CCCCCCCCC[S+]([O-])CCCC(F)(F)C(F)(F)F)[C@H]3[C@@H]1CC[C@@H]2O (some centres undefined) [Fulvestrant] | 0.439 ± 0.024
6 | CN1CCN(CC(=O)N2c3ccccc3C(=O)Nc3cccnc32)CC1 [Pirenzepine dihydrochloride] | 0.531 ± 0.061
7 | CCCCC(=O)N(Cc1ccc(-c2ccccc2-c2nnn[nH]2)cc1)[C@H](C(=O)O)C(C)C [Valsartan] | 0.557 ± 0.049
8 | CCOc1ccccc1OCC1CNCCO1 (centres undefined) [Viloxazine hydrochloride] | 0.539 ± 0.074
9 | Cc1nc2n(c(=O)c1CCN1CCC(c3noc4cc(F)ccc34)CC1)CCCC2 [Risperidone] | 0.47 ± 0.027
10 | C=C1C(=O)O[C@H]2[C@H]1CC/C(C)=C/CC[C@@]1(C)O[C@@H]21 [Parthenolide] | 0.488 ± 0.038
11 | CC(C(O)c1ccc(O)cc1)N1CCC(Cc2ccccc2)CC1 (centres undefined) [Ifenprodil tartrate] | 0.453 ± 0.037
12 | O=C(c1ccc(F)cc1)C1CCN(CCn2c(=O)[nH]c3ccccc3c2=O)CC1 [Ketanserin tartrate hydrate] | 0.491 ± 0.043
13 | COc1cc2nc(N(C)CCCNC(=O)C3CCCO3)nc(N)c2cc1OC (centres undefined) [Alfuzosin hydrochloride] | 0.462 ± 0.029
14 | CN(C)C(=O)C(CCN1CCC(O)(c2ccc(Cl)cc2)CC1)(c1ccccc1)c1ccccc1 [Loperamide hydrochloride] | 0.0784 ± 0.034
15 | CNCCC=C1c2ccccc2C=Cc2ccccc21 [Norcyclobenzaprine] | 0.514 ± 0.015
16 | O=S(=O)(O)c1cc(O)ccc1O [Ethamsylate] | 0.525 ± 0.079
17 | N[C@@H]1CONC1=O [D-cycloserine] | 0.399 ± 0.14
18 | Clc1ccc(CO/N=C(\Cn2ccnc2)c2ccc(Cl)cc2Cl)c(Cl)c1 [Oxiconazole Nitrate] | 0.0828 ± 0.0028
19 | COc1cc(NS(=O)(=O)c2ccc(N)cc2)ncn1 [Sulfamonomethoxine] | 0.596 ± 0.092
20 | C[C@@H]1NC(=O)NC1=O [Methylhydantoin-5-(L)] | 0.49 ± 0.056

Row | SMILES | growth
21 | Cn1c(=O)c2c(ncn2CC(=O)O)n(C)c1=O [Acefylline] | 0.457 ± 0.013
22 | CCC(=O)O[C@]1(C(=O)SCF)[C@H](C)C[C@H]2[C@@H]3C[C@H](F)C4=CC(=O)C=C[C@]4(C)[C@@]3(F)[C@@H](O)C[C@@]21C [Fluticasone propionate] | 0.576 ± 0.026
23 | Cn1c(=O)c2c(ncn2CCO)n(C)c1=O [Etofylline] | 0.509 ± 0.055
24 | CCOC(=O)[C@H](CCc1ccccc1)N[C@@H](C)C(=O)N1CCC[C@H]1C(=O)O [Enalapril maleate] | 0.499 ± 0.024
25 | CCC[C@@H]1C[C@@H](C(=O)N[C@@H]([C@H]2O[C@H](SC)[C@H](O)[C@@H](O)[C@H]2O)[C@@H](C)O)N(C)C1 [Lincomycin hydrochloride] | 0.486 ± 0.057
26 | CC(C)(C)NC[C@H](O)COc1nsnc1N1CCOCC1 [Timolol maleate salt] | 0.51 ± 0.069
27 | CC(C)NCC(O)COc1ccc(COCCOC(C)C)cc1 (centres undefined) [Bisoprolol fumarate] | 0.448 ± 0.022
28 | c1ccc2c(CC3=NCCN3)cccc2c1 [Naphazoline hydrochloride] | 0.549 ± 0.075
29 | CC(=O)OCC(=O)[C@@]1(O)CC[C@H]2[C@@H]3CCC4=CC(=O)CC[C@]4(C)[C@@]3(F)[C@@H](O)C[C@@]21C [Fludrocortisone acetate] | 0.459 ± 0.028
30 | O=P(O)(O)C(O)(Cn1ccnc1)P(=O)(O)O [Zoledronic acid hydrate] | 0.596 ± 0.074
31 | Cc1c(N(C)C)c(=O)n(-c2ccccc2)n1C [Amidopyrine] | 0.462 ± 0.039
32 | C=C1/C(=C\C=C2/CCC[C@]3(C)[C@@H]([C@H](C)/C=C/[C@@H](O)C4CC4)CC[C@@H]23)C[C@@H](O)C[C@@H]1O [Calcipotriene] | 0.0607 ± 0.0046
33 | NS(=O)(=O)c1cc2c(cc1Cl)N=CNS2(=O)=O [Chlorothiazide] | 0.494 ± 0.032
34 | CN(C)CCc1c[nH]c2ccc(Cn3cncn3)cc12 [Rizatriptan benzoate] | 0.633 ± 0.061
35 | Nc1ncn(C2OC(CO)C(O)C2O)c(=O)n1 (centres undefined) [Azacytidine-5] | 0.4795 ± 0.0037
36 | CC(=O)N[C@@H](CC(=O)N[C@@H](CCC(=O)O)C(=O)O)C(=O)O [Spaglumic acid] | 0.522 ± 0.037
37 | Cc1c(NC(=O)c2cccnc2)c(=O)n(-c2ccccc2)n1C [Nifenazone] | 0.507 ± 0.062
38 | Cc1ccnc2c1NC(=O)c1cccnc1N2C1CC1 [Nevirapine] | 0.507 ± 0.057
39 | CC(C)NCC(O)COc1ccc(CCOCC2CC2)cc1 (centres undefined) [Betaxolol hydrochloride] | 0.562 ± 0.028
